In the supplement of paper PMC10849652:
The full data set covers some 8,800 targets. This sample favours those with a hit. About 0.5% of all pairs of compound and target were hits.

compound: C1CCN(C1)C(=O)NC2=CC=CC(=C2)NC3=NC=C(C(=N3)NCCC4=CN=CN4)Br; assay: log2 fold change, soluble protein after heating vs DMSO (PISA); higher = thermal stabilisation; K562 lysate, 10 uM; active = over 0.2 and 3.5 SD of the protein, either way, in both replicates (recomputed)
In short: (§1)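 To prepare the extract, K562 pellets were dounce-homogenised in PBS pH 7.4 with 1 mM MgCl2, giving crude material at 1 mg/mL protein. This was treated with 10 μM compound for 30 min, then heated in aliquots for 3 min over 48°C-58°C before pooling and addition of NP-40 to 0.5% at 4°C. Centrifugation at 21,000xg for 90 min left soluble protein in the supernatant, which TMTpro 16plex LC-MS/MS quantified with equalised channel sums. Results are log-two fold changes in thermal stability compared with solvent controls, from duplicates.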

Chain of UniProt Q9H089 (Q9H089 whole entry, looked up): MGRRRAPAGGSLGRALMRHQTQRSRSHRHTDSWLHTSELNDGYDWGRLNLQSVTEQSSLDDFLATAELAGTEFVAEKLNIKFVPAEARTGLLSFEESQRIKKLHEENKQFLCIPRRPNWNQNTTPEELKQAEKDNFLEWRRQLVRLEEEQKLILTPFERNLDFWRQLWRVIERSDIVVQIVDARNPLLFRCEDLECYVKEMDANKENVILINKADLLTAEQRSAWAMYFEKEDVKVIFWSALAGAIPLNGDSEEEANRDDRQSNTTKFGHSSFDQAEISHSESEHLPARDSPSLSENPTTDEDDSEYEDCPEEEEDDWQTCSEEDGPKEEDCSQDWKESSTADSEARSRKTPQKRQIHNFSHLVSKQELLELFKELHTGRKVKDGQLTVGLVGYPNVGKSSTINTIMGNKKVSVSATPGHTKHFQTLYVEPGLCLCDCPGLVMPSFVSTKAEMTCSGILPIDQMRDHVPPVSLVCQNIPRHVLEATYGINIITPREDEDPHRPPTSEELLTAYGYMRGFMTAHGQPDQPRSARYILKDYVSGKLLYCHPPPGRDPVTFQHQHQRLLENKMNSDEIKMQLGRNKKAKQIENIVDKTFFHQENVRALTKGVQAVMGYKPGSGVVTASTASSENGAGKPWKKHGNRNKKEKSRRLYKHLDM
Chain of UniProt Q8WVR3 (Q8WVR3 whole entry, looked up): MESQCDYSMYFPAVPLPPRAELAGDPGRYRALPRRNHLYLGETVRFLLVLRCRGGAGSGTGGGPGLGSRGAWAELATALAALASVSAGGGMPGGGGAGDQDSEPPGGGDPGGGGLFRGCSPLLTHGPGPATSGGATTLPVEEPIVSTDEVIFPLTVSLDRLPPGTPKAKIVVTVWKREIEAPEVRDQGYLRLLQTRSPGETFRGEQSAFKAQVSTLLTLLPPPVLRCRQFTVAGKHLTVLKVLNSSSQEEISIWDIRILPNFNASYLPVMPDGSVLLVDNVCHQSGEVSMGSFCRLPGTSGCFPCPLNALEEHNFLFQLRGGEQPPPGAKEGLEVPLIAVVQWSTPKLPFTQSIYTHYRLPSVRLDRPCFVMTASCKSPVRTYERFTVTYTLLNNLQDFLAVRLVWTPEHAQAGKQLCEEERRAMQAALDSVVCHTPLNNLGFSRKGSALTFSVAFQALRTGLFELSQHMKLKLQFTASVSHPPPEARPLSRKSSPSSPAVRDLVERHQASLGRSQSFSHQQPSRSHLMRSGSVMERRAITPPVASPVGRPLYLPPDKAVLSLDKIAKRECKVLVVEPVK
Chain of UniProt Q9BVC4 (Q9BVC4 whole entry, looked up): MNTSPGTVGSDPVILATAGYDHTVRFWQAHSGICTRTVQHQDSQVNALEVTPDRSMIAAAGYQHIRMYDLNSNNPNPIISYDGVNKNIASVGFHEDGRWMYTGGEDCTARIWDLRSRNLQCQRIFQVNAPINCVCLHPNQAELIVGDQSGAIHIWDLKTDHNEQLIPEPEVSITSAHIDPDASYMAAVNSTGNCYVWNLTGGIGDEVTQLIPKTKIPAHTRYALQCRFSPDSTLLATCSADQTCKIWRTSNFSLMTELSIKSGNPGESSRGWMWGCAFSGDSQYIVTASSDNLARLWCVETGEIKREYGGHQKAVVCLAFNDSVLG
Chain of UniProt Q15031 (Q15031 whole entry, looked up): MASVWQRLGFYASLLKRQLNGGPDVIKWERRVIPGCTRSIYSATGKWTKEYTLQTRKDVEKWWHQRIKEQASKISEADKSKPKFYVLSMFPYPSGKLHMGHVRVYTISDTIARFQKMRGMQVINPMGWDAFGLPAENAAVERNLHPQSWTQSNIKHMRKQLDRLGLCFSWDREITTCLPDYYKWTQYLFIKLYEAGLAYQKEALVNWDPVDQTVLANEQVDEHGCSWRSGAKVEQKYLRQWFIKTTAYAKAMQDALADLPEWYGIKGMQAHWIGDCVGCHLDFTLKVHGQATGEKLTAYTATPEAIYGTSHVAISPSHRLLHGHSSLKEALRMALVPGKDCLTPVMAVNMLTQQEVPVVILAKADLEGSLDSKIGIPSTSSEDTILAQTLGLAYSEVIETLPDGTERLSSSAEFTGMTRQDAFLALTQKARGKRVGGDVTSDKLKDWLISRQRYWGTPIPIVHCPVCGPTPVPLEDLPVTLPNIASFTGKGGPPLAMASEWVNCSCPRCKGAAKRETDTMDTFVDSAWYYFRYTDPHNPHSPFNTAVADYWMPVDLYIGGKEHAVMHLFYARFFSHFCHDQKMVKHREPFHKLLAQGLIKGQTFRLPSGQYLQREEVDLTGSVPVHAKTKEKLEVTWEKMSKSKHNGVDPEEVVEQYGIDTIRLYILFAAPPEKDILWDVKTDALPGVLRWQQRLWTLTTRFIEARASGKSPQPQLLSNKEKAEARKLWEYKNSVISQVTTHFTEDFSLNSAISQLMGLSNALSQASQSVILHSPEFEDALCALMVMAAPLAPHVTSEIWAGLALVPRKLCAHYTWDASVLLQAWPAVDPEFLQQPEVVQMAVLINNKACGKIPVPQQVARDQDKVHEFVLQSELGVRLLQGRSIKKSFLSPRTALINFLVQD
Chain of UniProt Q99797 (Q99797 whole entry, looked up): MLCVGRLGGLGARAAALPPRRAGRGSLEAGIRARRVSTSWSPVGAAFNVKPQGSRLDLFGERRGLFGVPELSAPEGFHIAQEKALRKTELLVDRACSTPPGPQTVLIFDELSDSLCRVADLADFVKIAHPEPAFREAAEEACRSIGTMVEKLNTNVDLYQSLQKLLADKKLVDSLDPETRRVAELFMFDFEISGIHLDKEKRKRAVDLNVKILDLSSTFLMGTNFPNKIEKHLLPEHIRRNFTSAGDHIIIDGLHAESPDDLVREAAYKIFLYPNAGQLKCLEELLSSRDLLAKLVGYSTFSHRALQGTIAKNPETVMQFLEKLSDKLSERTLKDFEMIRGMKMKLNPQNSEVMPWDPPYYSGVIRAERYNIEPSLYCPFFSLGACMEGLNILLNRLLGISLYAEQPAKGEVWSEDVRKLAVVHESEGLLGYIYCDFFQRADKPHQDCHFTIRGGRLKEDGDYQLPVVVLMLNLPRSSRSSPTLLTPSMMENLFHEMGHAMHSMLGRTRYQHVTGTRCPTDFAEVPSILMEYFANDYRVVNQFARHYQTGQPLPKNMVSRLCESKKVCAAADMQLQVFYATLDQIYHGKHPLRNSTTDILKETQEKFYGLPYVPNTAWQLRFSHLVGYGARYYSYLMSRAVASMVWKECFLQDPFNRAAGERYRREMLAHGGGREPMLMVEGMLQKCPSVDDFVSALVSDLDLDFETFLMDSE
Chain of UniProt Q7Z3D4 (Q7Z3D4 whole entry, looked up): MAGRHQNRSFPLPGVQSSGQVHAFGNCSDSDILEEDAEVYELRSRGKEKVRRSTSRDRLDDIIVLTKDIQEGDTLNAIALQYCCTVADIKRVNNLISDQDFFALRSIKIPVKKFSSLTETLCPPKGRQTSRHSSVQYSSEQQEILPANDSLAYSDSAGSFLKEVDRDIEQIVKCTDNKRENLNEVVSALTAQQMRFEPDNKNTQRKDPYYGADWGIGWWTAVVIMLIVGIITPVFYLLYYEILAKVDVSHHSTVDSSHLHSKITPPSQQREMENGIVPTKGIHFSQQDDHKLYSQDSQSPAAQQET
Chain of UniProt P49916 (P49916 whole entry, looked up): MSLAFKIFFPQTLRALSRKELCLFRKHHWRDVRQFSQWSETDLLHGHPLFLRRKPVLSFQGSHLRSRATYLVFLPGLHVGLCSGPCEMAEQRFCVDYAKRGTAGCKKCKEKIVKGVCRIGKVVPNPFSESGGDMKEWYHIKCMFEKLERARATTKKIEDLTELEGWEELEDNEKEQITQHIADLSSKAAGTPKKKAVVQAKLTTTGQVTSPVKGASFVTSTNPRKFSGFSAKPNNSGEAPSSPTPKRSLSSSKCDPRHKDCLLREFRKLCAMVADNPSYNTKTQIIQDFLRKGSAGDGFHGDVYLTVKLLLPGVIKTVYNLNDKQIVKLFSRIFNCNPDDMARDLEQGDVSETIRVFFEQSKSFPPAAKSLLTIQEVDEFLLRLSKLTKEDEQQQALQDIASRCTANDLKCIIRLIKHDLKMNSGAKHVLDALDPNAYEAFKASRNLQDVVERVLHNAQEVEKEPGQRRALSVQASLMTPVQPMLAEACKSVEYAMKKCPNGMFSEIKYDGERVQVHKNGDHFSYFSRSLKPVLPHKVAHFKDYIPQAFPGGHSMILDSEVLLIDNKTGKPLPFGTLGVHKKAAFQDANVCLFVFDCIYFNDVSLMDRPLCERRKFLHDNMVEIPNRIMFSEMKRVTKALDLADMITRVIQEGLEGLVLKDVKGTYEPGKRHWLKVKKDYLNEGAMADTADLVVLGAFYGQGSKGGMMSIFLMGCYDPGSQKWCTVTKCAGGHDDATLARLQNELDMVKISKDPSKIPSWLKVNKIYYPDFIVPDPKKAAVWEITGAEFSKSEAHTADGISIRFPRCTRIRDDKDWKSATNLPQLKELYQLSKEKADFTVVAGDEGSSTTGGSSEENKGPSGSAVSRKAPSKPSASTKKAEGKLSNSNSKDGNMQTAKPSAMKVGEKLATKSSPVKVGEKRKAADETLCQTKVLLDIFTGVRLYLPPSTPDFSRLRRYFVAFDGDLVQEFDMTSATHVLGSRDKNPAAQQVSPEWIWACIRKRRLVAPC
Chain of UniProt Q9Y448 (Q9Y448 whole entry, looked up): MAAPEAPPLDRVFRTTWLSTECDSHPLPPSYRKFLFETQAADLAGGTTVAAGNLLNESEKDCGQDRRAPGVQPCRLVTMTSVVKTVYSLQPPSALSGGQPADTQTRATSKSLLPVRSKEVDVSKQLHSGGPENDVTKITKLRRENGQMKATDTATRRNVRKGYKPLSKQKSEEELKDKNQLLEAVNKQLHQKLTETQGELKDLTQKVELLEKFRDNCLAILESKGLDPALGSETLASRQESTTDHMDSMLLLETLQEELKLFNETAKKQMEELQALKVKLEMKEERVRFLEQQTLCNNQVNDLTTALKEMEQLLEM

log2 fold change, inactive:
MLST8 (UniProt Q9BVC4) -0.091
MIPEP (UniProt Q99797) 0.006
LSS (UniProt P48449) -0.094
LIG3 (UniProt P49916) 0
LSG1 (UniProt Q9H089) -0.031
MFF isoform 2 (UniProt Q9GZY8) 0.024
LIG4 (UniProt P49917) 0.009
MICU2 (UniProt Q8IYU8) -0.037
MAP7D3 (UniProt Q8IWC1) -0.034
LARS2 (UniProt Q15031) 0.03
LUC7L (UniProt Q9NQ29) -0.02
MED8 isoform 2 (UniProt Q96G25) 0.014
MAP4 (UniProt P27816) -0.007
MITD1 (UniProt Q8WV92) -0.047
MIF4GD isoform 3 (UniProt A9UHW6) -0.052
LRCH3 (UniProt Q96II8) -0.102
MLH1 (UniProt P40692) -0.037
MAP4 (UniProt E7EVA0) 0.071
MBOAT2 (UniProt Q6ZWT7) -0.148
LYSMD3 (UniProt Q7Z3D4) 0.037
KPNA4 (UniProt O00629) -0.045
LYN (UniProt P07948) 0.07
KPNA2 (UniProt P52292) -0.017
MICB, A0A140T979 -0.021
KIF26A (UniProt Q9ULI4) 0.108
MORF4L1 isoform 2 (UniProt Q9UBU8) -0.04
LBR (UniProt Q14739) -0.032
MAP11 (UniProt Q8WVR3) -0.135
KNSTRN (UniProt Q9Y448) 0.036
KNL1 (UniProt Q8NG31) 0.006
MAST4 (UniProt O15021) 0.149
LTN1 isoform 3 (UniProt O94822) -0.019
MECR (UniProt Q9BV79) -0.053
MAP4K2 (UniProt Q12851) 0.288
MAPK8 isoform 3 (UniProt P45983) 0.003
MPZL1 (UniProt O95297) 0.015
MRPL28 (UniProt Q13084) 0.042
KRI1 (UniProt Q8N9T8) 0.033
MPP1 (UniProt Q00013) 0.003

compound: C1CN(CCC1(CC2=CC=C(C=C2)Cl)N)C3=NC=NC4=C3C=CN4; assay: as above
In short: as §1

log2 fold change, inactive:
MLST8 (UniProt Q9BVC4) 0.033
MIPEP (UniProt Q99797) 0.005
LSS (UniProt P48449) 0.019
LIG3 (UniProt P49916) -0.036
LSG1 (UniProt Q9H089) 0.103
MFF isoform 2 (UniProt Q9GZY8) 0.037
LIG4 (UniProt P49917) -0.057
MICU2 (UniProt Q8IYU8) 0.038
MAP7D3 (UniProt Q8IWC1) -0.012
LARS2 (UniProt Q15031) 0.039
LUC7L (UniProt Q9NQ29) -0.004
MED8 isoform 2 (UniProt Q96G25) 0.088
MAP4 (UniProt P27816) 0.003
MITD1 (UniProt Q8WV92) -0.02
MIF4GD isoform 3 (UniProt A9UHW6) 0.051
LRCH3 (UniProt Q96II8) -0.014
MLH1 (UniProt P40692) 0.015
MAP4 (UniProt E7EVA0) 0.061
MBOAT2 (UniProt Q6ZWT7) -0.011
LYSMD3 (UniProt Q7Z3D4) 0
KPNA4 (UniProt O00629) -0.012
LYN (UniProt P07948) -0.042
KPNA2 (UniProt P52292) 0.013
MICB, A0A140T979 0.275
KIF26A (UniProt Q9ULI4) 0.249
MORF4L1 isoform 2 (UniProt Q9UBU8) -0.01
LBR (UniProt Q14739) 0.005
MAP11 (UniProt Q8WVR3) 0.02
KNSTRN (UniProt Q9Y448) -0.061
KNL1 (UniProt Q8NG31) -0.007
MAST4 (UniProt O15021) -0.011
LTN1 isoform 3 (UniProt O94822) 0.023
MECR (UniProt Q9BV79) 0.079
MAP4K2 (UniProt Q12851) -0.205
MAPK8 isoform 3 (UniProt P45983) 0
MPZL1 (UniProt O95297) -0.04
MRPL28 (UniProt Q13084) -0.031
KRI1 (UniProt Q8N9T8) -0.04
MPP1 (UniProt Q00013) 0.018
